A3A deaminase: blocks human APOBEC3A ssDNA deamination | AID 493011 | P31941 | 330,000 tested, 0.41% active | inhibition, % at 20 µM | recombinant A3A, FAM/TAMRA ssDNA deamination fluorescence;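 active means at least 40% inhibition at 20 µM here, with at most 30% in a related deaminase screen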;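 further: plate controls were A3A with DMSO for no effect and wells lacking A3A enzyme for full effect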
Target sequence (P31941 whole entry, looked up): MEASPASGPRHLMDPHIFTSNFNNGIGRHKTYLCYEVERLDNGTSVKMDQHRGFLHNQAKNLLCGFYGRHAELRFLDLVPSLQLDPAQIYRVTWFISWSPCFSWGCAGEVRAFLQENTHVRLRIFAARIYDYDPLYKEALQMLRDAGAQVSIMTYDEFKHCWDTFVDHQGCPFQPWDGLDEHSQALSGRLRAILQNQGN
A3G deaminase: inhibitors of human APOBEC3G DNA deaminase | Q9HC16 | recombinant A3G, ssDNA deamination FAM/TAMRA fluorescence | inhibition, % at 20 µM | 330,000 tested, 0.28% active;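 active means inhibition of at least 40% at 20 µM, with no more than 30% in the related APOBEC3A deaminase screen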;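 further: plate controls were DMSO wells with A3G for no effect and wells lacking A3G enzyme for full effect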
Target sequence (Q9HC16 whole entry, looked up): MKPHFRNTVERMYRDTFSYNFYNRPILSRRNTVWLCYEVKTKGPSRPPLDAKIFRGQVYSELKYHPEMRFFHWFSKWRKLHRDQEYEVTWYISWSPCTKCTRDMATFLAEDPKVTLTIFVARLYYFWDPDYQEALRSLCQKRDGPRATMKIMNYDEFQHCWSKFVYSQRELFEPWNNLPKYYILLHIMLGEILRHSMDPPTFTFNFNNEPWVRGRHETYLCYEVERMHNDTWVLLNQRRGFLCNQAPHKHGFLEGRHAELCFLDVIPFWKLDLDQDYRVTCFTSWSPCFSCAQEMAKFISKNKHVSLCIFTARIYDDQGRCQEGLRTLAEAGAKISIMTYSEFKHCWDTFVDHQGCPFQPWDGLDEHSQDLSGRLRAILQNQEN
LANA-H2B inh: blocks KSHV LANA binding to histone H2A/H2B; Q9QR71; cell-free LANA-H2A/H2B peptide, fluorescence polarization; inhibition, % (concentration not given with the values); 320,000 tested, 0.6% active; AID 2629; in the data active means inhibition mostly above about 10%, no sharp cut-off; inactive means mostly below about 6.7%
HDAC3 inh: inhibitors of human histone deacetylase 3 | recombinant HDAC3, fluorogenic peptide/trypsin coupled, fluorescence | 320,000 tested, 0.15% active | AID 2718 | inhibition, % at 8.3 µM; in the data active means inhibition above about 26%, passing the limit was not always enough
Numbers without * were called inactive; ! = repeats disagree. In the library only some 1.4% were active in any assay of this set; here they are far more common.

How did CCN(CC(O)Cn1c2ccccc2c2ccccc21)S(=O)(=O)c1ccc(F)cc1 (stereo not given) do in these assays?
A3A deaminase: -2; A3G deaminase: -1; LANA-H2B inh: 3; HDAC3 inh: 30*

What do the screens show for `CCN(CC)CCN(C(=O)c1ccc(S(=O)(=O)N(C)C2CCCCC2)cc1)c1nc2ccc(OC)cc2s1`?
A3A deaminase: -4; A3G deaminase: 2; LANA-H2B inh: 108*; HDAC3 inh: -2

Results for COc1ccc(/C=C\C(=O)O[C@@H]2C(O)C(O[C@@H]3OC(C)[C@H](O[C@@H]4OCC(O[C@H]5O[C@H](CO)[C@@H](O)C(O)C5O)C(O)C4O)C(O)C3O)[C@H](OC(=O)[C@]34CCC(C)(C)C[C@@H]3C3=CCC5[C@@]6(C)CC(O)C(O[C@@H]7OC(CO)C(O)[C@H](O)[C@H]7O)[C@@](C)(C(=O)O)C6CC[C@@]5(C)[C@]3(CO)CC4)O[C@H]2C)cc1 (stereo not given in full) ?
A3A deaminase: -4; A3G deaminase: -9; LANA-H2B inh: -1; HDAC3 inh: 16

Results for CSc1nc(-c2ccco2)nn1C(=O)c1ccccc1 ?
A3A deaminase: 0; A3G deaminase: -3; LANA-H2B inh: -1; HDAC3 inh: 97*

How did CCCCn1c(-c2csc(CCC)c2)n[nH]c1=S do in these assays?
LANA-H2B inh: -2; HDAC3 inh: 3

How did CCOC(=O)C1CCN(C(=O)C(C)Sc2ccc(Cl)cc2)CC1 (stereo not given) do in these assays?
A3A deaminase: -1; A3G deaminase: -8; LANA-H2B inh: -1; HDAC3 inh: 4

What do the screens show for `Cc1ccc(C(=O)Nc2cccc(NC(=O)c3cccs3)c2)c(C)c1`?
A3A deaminase: 1; A3G deaminase: 1; LANA-H2B inh: -1; HDAC3 inh: 7

Results for Cc1cn([C@H]2C[C@H](N=[N+]=[N-])[C@@H](CO)O2)c(=O)[nH]c1=O ?
A3A deaminase: -2; A3G deaminase: -8; LANA-H2B inh: 15*!; HDAC3 inh: -2

Results for O=C(NCC1CCCO1)c1ccccc1 (stereo not given) ?
A3A deaminase: -4; A3G deaminase: -6; LANA-H2B inh: -6; HDAC3 inh: -3

What do the screens show for `C=CCn1c(SCC(=O)N2c3ccccc3Sc3ccccc32)nnc1-c1ccco1`?
A3A deaminase: 0; A3G deaminase: -4; LANA-H2B inh: 23*; HDAC3 inh: 0

Results for CCOCCCn1c(=NC(=O)c2cccs2)c(C#N)cc2c(=O)n3ccccc3nc21 ?
A3A deaminase: -4; A3G deaminase: -5; LANA-H2B inh: 35*; HDAC3 inh: -323

Results for CSCCC(NS(=O)(=O)c1ccc2ccccc2c1)C(=O)O (stereo not given) ?
A3A deaminase: -3; A3G deaminase: -5; LANA-H2B inh: 28*; HDAC3 inh: 3

Results for CCCCN(C(=O)CSc1nnc(-c2ccccc2OC)n1C)c1c(N)n(Cc2ccccc2)c(=O)[nH]c1=O ?
A3A deaminase: 0; A3G deaminase: -4; LANA-H2B inh: active; HDAC3 inh: 0

How did Cc1ccc(NC(=O)CSc2nc(N)cc(N)n2)cc1S(=O)(=O)N1CCOCC1 do in these assays?
A3A deaminase: 3; A3G deaminase: -3; LANA-H2B inh: 19*; HDAC3 inh: -1

What do the screens show for `COc1ccc(CCNC(=O)c2ccccc2NC(=O)C2=C(C)OCCS2)c(OC)c1`?
A3A deaminase: -1; A3G deaminase: 0; LANA-H2B inh: -6; HDAC3 inh: -5

How did COC(=O)c1sccc1NC(=O)Nc1ccccc1F do in these assays?
A3A deaminase: -1; A3G deaminase: -5; LANA-H2B inh: 12*; HDAC3 inh: 9

Results for C=CCn1c(SCc2nc3sc(C(=O)O)c(C)c3c(=O)[nH]2)nnc1-c1ccccc1 ?
A3A deaminase: 2; A3G deaminase: -3; LANA-H2B inh: -3; HDAC3 inh: inconclusive

What do the screens show for `C[C@@H]1C[C@H]2[C@@H]3C[C@H](F)C4=CC(=O)C=C[C@]4(C)[C@@]3(F)[C@@H](O)C[C@]2(C)[C@@]1(O)C(=O)COC(=O)C(C)(C)C`?
A3A deaminase: -1; A3G deaminase: -3; LANA-H2B inh: 0; HDAC3 inh: 0

How did Cn1cccc1CC(=O)NNC(=O)Nc1ccc(Cl)cc1 do in these assays?
A3A deaminase: -4; A3G deaminase: -7; LANA-H2B inh: 76*; HDAC3 inh: 4

How did COc1ccc2[nH]c3c(c2c1)CCN1C(=O)C(CC(=O)NCc2ccco2)C[C@H](C(=O)N2CCCCC2)[C@@]31CCc1ccccc1 (stereo not given in full) do in these assays?
A3A deaminase: 4; A3G deaminase: -1

What do the screens show for `Cc1ccc2occ(/C=N/NC(=O)c3ccc(O)cc3)c(=O)c2c1`?
A3A deaminase: 5; A3G deaminase: 0; LANA-H2B inh: 1; HDAC3 inh: 82*

Results for CCn1cc(C(=O)O)c(=O)c2cc(F)c(N3CCNCC3)cc21 ?
A3A deaminase: 1; A3G deaminase: 1; LANA-H2B inh: 71*

How did O=C(O)CCCNc1cc(N2CCC3(CC2)OCCO3)c2noc3c2c1C(=O)c1ccccc1-3 do in these assays?
A3A deaminase: 84; A3G deaminase: 97; LANA-H2B inh: 38*; HDAC3 inh: 11

How did CCCC(=O)Oc1ccc(N(C(=O)CCC)S(=O)(=O)c2cccs2)cc1 do in these assays?
A3A deaminase: 0; A3G deaminase: -4; LANA-H2B inh: 0; HDAC3 inh: 56*

How did Cc1nc2nc(SCC(=O)NCCCN3CCCC(C)C3)nn2c(C)c1Cc1ccccc1Cl (stereo not given) do in these assays?
A3A deaminase: -6; A3G deaminase: -9; LANA-H2B inh: 2; HDAC3 inh: 2

Results for CC(Oc1ccccc1F)c1nnc(SCC(=O)NCc2ccc3c(c2)OCO3)o1 (stereo not given) ?
A3A deaminase: -5; A3G deaminase: -8; LANA-H2B inh: -3; HDAC3 inh: 6

How did Cc1ccc(OCC(=O)NC2CCS(=O)(=O)C2)c(C)c1 (stereo not given) do in these assays?
A3A deaminase: 7; A3G deaminase: -2; LANA-H2B inh: 4; HDAC3 inh: -10

Results for COc1ccc(NC(=O)/C(C#N)=C\c2ccc(N3CCOCC3)o2)cc1 ?
A3A deaminase: -10; A3G deaminase: -20; LANA-H2B inh: -47; HDAC3 inh: 14

What do the screens show for `OCCCc1nc2n(n1)C(c1cccs1)C=C(c1ccc(Br)cc1)N2` (stereo not given)?
A3A deaminase: -25; A3G deaminase: -88; LANA-H2B inh: 102*; HDAC3 inh: 0

How did O=C(c1ccccc1)c1ccc2c(c1)OCCOCCOCCOCCO2 do in these assays?
A3A deaminase: -3; A3G deaminase: -2; LANA-H2B inh: 2; HDAC3 inh: -3

How did CN(C)S(=O)(=O)N1CCc2ccc(NC(=O)c3ccc(C(F)(F)F)cc3)cc2C1 do in these assays?
A3A deaminase: -6; A3G deaminase: -3; LANA-H2B inh: -4; HDAC3 inh: 9

How did O=C(CSc1nnc(-c2ccccc2Br)o1)N1CCOCC1 do in these assays?
A3A deaminase: -3; A3G deaminase: -3; LANA-H2B inh: 20*; HDAC3 inh: -4

What do the screens show for `CCCc1cc(=O)oc2cc(C)cc(OCC(=O)NCCCN3CCCC3=O)c12`?
A3A deaminase: -7; A3G deaminase: -6; LANA-H2B inh: 0; HDAC3 inh: -41

How did CN(CCCN1c2ccccc2CCc2ccccc21)CC(=O)c1ccc(Cl)cc1 do in these assays?
A3A deaminase: 1; A3G deaminase: -1; LANA-H2B inh: 3; HDAC3 inh: 1

What do the screens show for `CSCCC(NC(=O)c1ccccc1Br)C(=O)NNC(=O)c1cc(C)oc1C` (stereo not given)?
A3A deaminase: -4; A3G deaminase: -7; LANA-H2B inh: 0; HDAC3 inh: 2

Results for Cc1cccc(N2C(=O)c3cccc4c(N)ccc(c34)C2=O)c1 ?
A3A deaminase: -37; A3G deaminase: -59; LANA-H2B inh: 61*; HDAC3 inh: inconclusive
